# Compounds without any hit were thinned out: in the full panel of roughly 79,000, 15% have a hit. Values without a mark were called inactive. Calls of active or inactive are those of the source. Rule as the data show it: active = growth inhibition above about 70%; inactive = the rest.
# Tests used:
# [1] = NCI Yeast Anticancer Drug Screen. Data for the rad50 strain (AID 155);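 also: 0% = growth of vehicle-only cultures of the same strain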; conditions: S. cerevisiae rad50 strain growth inhibition; at 50.0 µM; active compounds read high
# Outline: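 Relative growth inhibition (compound vs vehicle) was measured in yeast with a defined repair-gene alteration.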
# [2] = NCI Yeast Anticancer Drug Screen. Data for the mec2-1 strain (AID 157); conditions: S. cerevisiae mec2-1 strain, at 50.0 µM, active compounds read high
# Outline: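 Each compound was tested on mec2-1 yeast, a strain altered in DNA damage repair or cell cycle control. Growth inhibition is reported relative to vehicle.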
# [3] = NCI Yeast Anticancer Drug Screen. Data for the sgs1 mgt1 strain (AID 161);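 also: 0% = growth of cultures given vehicle only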; conditions: S. cerevisiae sgs1 mgt1 strain, at 50.0 µM, active compounds read high
# Outline: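 Inhibition of yeast growth, normalised to vehicle-treated controls, is reported for a strain bearing genetic alterations in DNA damage repair.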
# [4] = NCI Yeast Anticancer Drug Screen. Data for the cln2 rad14 strain (AID 165);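 also: 0% = growth equal to vehicle treated cultures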; conditions: S. cerevisiae cln2 rad14 strain, at 50.0 µM, active compounds read high
# Outline: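 Test compounds were added to cln2 rad14 yeast cultures; inhibition of growth was then determined by comparison with vehicle treatment.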
# [5] = NCI Yeast Anticancer Drug Screen. Data for the bub3 strain (AID 167); conditions: S. cerevisiae bub3 mutant strain, at 50.0 µM, active compounds read high
# Outline: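 Screening used yeast with an engineered genetic alteration affecting cell cycle control. Compound-exposed cultures were compared with vehicle cultures, and reduced growth was taken as inhibition.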
# [6] = NCI Yeast Anticancer Drug Screen. Data for the mlh1 rad18 strain (AID 175); conditions: S. cerevisiae mlh1 rad18 strain growth inhibition; at 50.0 µM; active compounds read high
# Outline: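 Inhibition values reflect reduced growth of mutant yeast versus vehicle-treated controls following compound exposure; the mutations affect DNA damage repair.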
SMILES,growth inhibition [1],growth inhibition [2],growth inhibition [3],growth inhibition [4],growth inhibition [5],growth inhibition [6]
C[N+]12CCC34C5=CC(=O)C(=O)C=C5[N+]5(C)C(=O)CC6OCC=C(C1)C(CC32)C6C45 (stereo unspecified),-2%,-22.1%,4.65%,10.9%,11.7%,0.7%
O=c1[nH]c(=O)n(Cl)c(=O)n1Cl,16.4%,23.1%,14.2%,6.2%,31%,21.9%
OCC1OC(n2nnc3cc(Cl)c(Cl)cc32)C(O)C1O (stereo unspecified),7.3%,-0.8%,5.85%,11.3%,18.8%,21.7%
CC1=CC(=O)C2=C(C)C[C@H](O)[C@@H]3[C@H](OC(=O)[C@H]3C)[C@@H]12,-2.45%,2.95%,6.4%,17.2%,6.25%,8.85%
CC12CCC(OC3OC(CO)C(O)C(O)C3O)C=C1CCC1C2CCC2(C)C(c3ccc(=O)oc3)CCC12 (stereo unspecified),62.5%,60%,46.3%,35.2%,61.2%,45.6%
CCC(=O)c1ccc(N)cc1,7.95%,4.45%,2.15%,-26.4%,-4.8%,6.25%
CC1(C)N=C(N)N=C(N)N1c1ccc(CCCCc2cc(Cl)ccc2S(=O)(=O)F)c(Cl)c1,99.3% (active),99.7% (active),99.5% (active),98.4% (active),98.5% (active),99.6% (active)
O=[As](O)(O)c1cccc(Cl)c1,9.3%,-0.25%,-13.8%,1.85%,1.9%,-0.9%
CN1CC[CH2][Sn]([Cl])([Cl])[CH2]CC1,-1.25%,-5.9%,1.15%,1.3%,-17.2%,13%
CC(C)(O)[C@H]1[C@@H]2OC(=O)[C@H]1[C@]1(O)C[C@H]3OC34C(=O)O[C@H]2[C@@]41C (stereo partly specified) (tested in a mixture with another compound),1.05%,-12.8%,19.6%,-9.25%,-12.4%,-65.3%
O=C(COc1cccc(Cl)c1)Nc1cccc(NC(=O)c2ccc(S(=O)(=O)F)cc2)c1,2.75%,5.95%,-6.85%,-17.2%,-5.75%,9.2%
CC(C)N(C(C)C)P(OCCC#N)OC1CC(n2cnc3c(=O)[nH]cnc32)OC1COC(=O)NCCCCCCNC(=O)OC(C)(C)c1ccc(-c2ccccc2)cc1 (stereo unspecified),-11.2%,-26.4%,-27%,10%,12.8%,-18.4%
CN1CCC(O)(c2ccccc2)C(O)C1 (stereo unspecified),11.2%,29.1%,23.5%,32.3%,-4%,39.2%
OC(CN1CC1)C(O)CN1CC1 (stereo unspecified),-16.4%,-26.2%,-34%,8.15%,-44.8%,-14.2%
NC(Cc1ccc(O)c(F)c1)C(=O)O (stereo unspecified),-37.1%,-40.4%,-41.2%,-2.75%,-51.9%,-14.3%
NC(=O)Oc1ccccc1,-4.5%,-26.4%,5.4%,12.1%,-10%,-3.6%
C=CC1CC=CCC1 (stereo unspecified),-7.1%,-5.2%,9.15%,-25.2%,-0.55%,-11.9%
CCCCN1CCC2(C)c3cc(O)ccc3CC1C2CC (stereo unspecified),6.8%,9.5%,4.4%,-46.6%,11.3%,12.7%
O=C1OC(=O)C2CC3C(CC12)C1(Cl)C(Cl)=C(Cl)C3(Cl)C1(Cl)Cl (stereo unspecified),-15.5%,-28.2%,-13.1%,-5.4%,-17.4%,3%
C[N+](C)(C)CC1CCc2ccccc2C1=O (stereo unspecified),89.2% (active),44.6%,69.2%,50.2%,40.5%,91.4% (active)
CCCCCC[n+]1noc(N)c1-c1ccc(-c2c(N)on[n+]2CCCCCC)cc1,17.6%,-1.35%,26.1%,21.8%,16.2%,18.5%

SMILES,growth inhibition [1],growth inhibition [2],growth inhibition [3],growth inhibition [4],growth inhibition [5],growth inhibition [6]
N#CCC(=O)c1ccccc1,3.3%,29.9%,-0.25%,-20.7%,-10.9%,1.4%
CCCCP(CCCC)CCCC,-10%,0.95%,4.15%,19.2%,51%,19.6%
C[N+](C)(Cc1ccccc1[N+](=O)[O-])c1ccc(N(CCCl)CCCl)cc1,-7.8%,-8.15%,-4.2%,-16.7%,-22.3%,12.6%
C[N+](C)(C)CC1CCCC/C1=N\O (stereo unspecified),23.2%,0.3%,9.75%,39%,8.6%,39.3%
Clc1ccc(C(Cl)(Cl)Cl)c(Cl)c1,9%,6.35%,-9.3%,-15.8%,17.9%,20.4%
CC(C)(C)N.[O]=[Cr](=[O])([OH])[OH],20.9%,7.45%,29.1%,-2.25%,21.7%,21%
CCCCS(=O)(=O)Cl,34.5%,13.2%,9.8%,-12.5%,29.8%,25.9%
O=C(CC(O)C(Cl)(Cl)Cl)CC(O)C(Cl)(Cl)Cl (stereo unspecified),15%,-0.7%,10.2%,18%,20.4%,13.4%
CC(C)C1(Cc2ccccc2)C(=O)NC(=S)NC1=O,-2.05%,-0.8%,9.3%,-2.85%,-14.2%,-2.7%
O=NNc1cccc(NN=O)n1,47.2%,-22.8%,-34.1%,-2.75%,-26.5%,-3.15%
C[C@@]12CC/C(=N\OCC(=O)O)C=C1CC[C@H]1C2CC[C@]2(C)C1CC[C@H]2O (stereo partly specified),-9.4%,-2.55%,-14.6%,-15.8%,2.75%,-14.7%
CC(=O)CCNC1(c2ccccc2)CCCCC1,3.6%,2.95%,-2.65%,-0.65%,-2.5%,-2.9%
[Pd].c1ccc([PH+](CC[PH+](c2ccccc2)c2ccccc2)c2ccccc2)cc1.c1ccc([PH+](CC[PH+](c2ccccc2)c2ccccc2)c2ccccc2)cc1,24.8%,12.8%,59.5%,15.1%,15.7%,24.2%
C[N+](C)(C)CC1CCCC(C[N+](C)(C)C)C1=NO (stereo unspecified),24.9%,12.1%,-4.85%,19.7%,-1.5%,20.6%
Cc1ccc(O)cc1C,9.95%,14.1%,26%,26.8%,3.75%,7.95%
CC1=CC(=Nc2ccc(N(CCCl)CCCl)cc2)C=CC1=O,-6.1%,33.2%,-28.4%,14.2%,-7.9%,5.35%
Nc1ccccc1Nc1ccccc1C(=O)[O-].Nc1ccccc1Nc1ccccc1C(=O)[O-].[Cu+2],-3.5%,7.8%,-19.5%,-3.3%,-11.8%,7.75%
Cc1cc(C)c(O)c(CN2CCCCC2)c1,4.35%,13.1%,32.8%,-4%,19.6%,14.5%
Cc1ccc(-n2c(=O)[nH]c3ccccc3c2=O)cc1[N+](=O)[O-],12.9%,12.3%,33%,23.2%,35.4%,26.6%
CCCCC(CC)COP(OCC(CC)CCCC)OCC(CC)CCCC (stereo unspecified),22.1%,-14.4%,-18.9%,-37.5%,-7.25%,-6.95%

# — PubChem BioAssay (NCI)
